Measured values: PubChem BioAssay AID504332 (National Center for Advancing Translational Sciences (NCATS), 2011)
Screen size: about 350,000 compounds; about 31,000 (8.9%) were called active. About 15% were inconclusive and are not listed. Calls come from the whole dose curve; as a rule, active = well fitted inhibition curve with a large enough effect; inconclusive = small, poorly fitted or top-dose-only effect; inactive = no such curve, though single readings can be large or run the other way. For the sample, actives were picked, then their nearest neighbours and some compounds at random.

biological target: Histone-lysine N-methyltransferase EHMT2 (Homo sapiens) (UniProt Q96KQ7); experiment: qHTS Assay for Inhibitors of Histone Lysine Methyltransferase G9a; details: G9a H3K9 monomethylation, AlphaScreen, 2 h; series mostly up to 59 µM; activity, negative = inhibition: at the top concentration; note: nearly all actives have a fitted effect of over 75% in size
Sequence (Q96KQ7 913-1193 limits assumed): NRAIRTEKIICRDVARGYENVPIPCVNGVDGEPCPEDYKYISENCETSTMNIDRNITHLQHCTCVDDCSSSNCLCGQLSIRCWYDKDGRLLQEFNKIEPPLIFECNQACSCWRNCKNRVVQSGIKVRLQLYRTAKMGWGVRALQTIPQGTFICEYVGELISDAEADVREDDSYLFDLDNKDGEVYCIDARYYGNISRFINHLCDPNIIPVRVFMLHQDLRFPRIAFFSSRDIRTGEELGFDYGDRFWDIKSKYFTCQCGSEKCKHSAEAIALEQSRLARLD
Procedure, shortened: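 Signal arises when biotinylated H3K9 peptide, once monomethylated, bridges streptavidin donor and antibody-captured acceptor beads. Enzyme at 20 nM was preincubated 15 min with test compounds; peptide 500 nM and SAM 20 uM then reacted for 2 h.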
% is set by controls: 0 for no effect and ±100 for the full control effect; potency is the fitted concentration of half-maximal effect.

SMILES	activity, negative = inhibition	Potency
Cc1ccc(N(C(=O)c2snc(C(N)=O)c2N)C(C(=O)NCC2CCCO2)c2c[nH]c3ccccc23)cc1 (configuration not stated)	3.25% [at 102 µM] (inactive)	
CCOC(=O)c1cc2ccccc2n1CC(=O)c1ccccc1	-0.017% [at 102 µM] (inactive)	
CCOC(=O)c1c(NC(=O)c2ccc(S(=O)(=O)N3CCCC(C)C3)cc2)sc2c1CCN(C(C)C)C2 (configuration not stated)	8.5% (inactive)	
Cn1c(-c2ccc(F)cc2)cc2onc(-c3ccccc3Cl)c2c1=O	20.7% [at 2.33 µM] (inactive)	
O=C(O)c1cccc(N2C(=O)Nc3ccccc3N2O)c1	-16.3% (inactive)	
Cc1cccc(C(=O)Nc2ccccc2-c2nnn(CC(=O)Nc3ccc4c(c3)OCCO4)n2)c1	48.1% [at 12.7 µM] (inactive)	
CCCCCN(C(=O)CCC(=O)OCC(=O)NC1CCC(C)CC1)c1c(N)n(CCCC)c(=O)[nH]c1=O (configuration not stated)	6.8% [at 0.501 µM] (inactive)	
CCOC(=O)C1CCCN(C(=O)c2ccc(-n3ccc4ccccc43)s2)C1 (configuration not stated)	13.9% (inactive)	
Cn1c(=O)c2sccc2n(Cc2ccc(Br)cc2)c1=O	4.98% [at 2.33 µM] (inactive)	
CCOC(=O)C(Cc1ccccc1)NC(=O)CCc1c(C)nc2c(c(C)nn2-c2ccc(C)c(C)c2)c1C (configuration not stated)	1.4% (inactive)	
COc1ccc(Cl)cc1NC(=O)CSc1nc(-c2cccs2)cc(C(F)(F)F)n1	-2.43% (inactive)	
CCN(C(=O)CSc1nc(N)cc(=O)[nH]1)C1CCS(=O)(=O)C1 (configuration not stated)	6.8% [at 12.7 µM] (inactive)	
CCCN1C2CCCC1CC(NC(=O)NC13CC4CC(CC(C4)C1)C3)C2 (configuration not stated)	-2.35% [at 0.501 µM] (inactive)	
CSc1ccccc1NC(=O)c1cnc2sc(C)cn2c1=O	-1.35% (inactive)	
Cc1cc(N2CCN(c3cccc(C(F)(F)F)c3)CC2)n2nc(-c3ccccc3)nc2n1	-4.4% (inactive)	
Cn1c(N)c(C(=O)COC(=O)COc2ccc(Cl)cc2)c(=O)n(C)c1=O	17.9% [at 12.7 µM] (inactive)	
CC(=O)N1c2ccc(S(=O)(=O)N3CCCC(C(=O)Nc4cccc(F)c4)C3)cc2CC1C (configuration not stated)	-7.59% [at 12.7 µM] (inactive)	
CCc1ccc(C(CNc2nc(C(F)(F)F)nc3ccccc23)N(C)C)cc1 (configuration not stated)	4.66% [at 102 µM] (inactive)	
CCOC(=O)c1c(C)[nH]c(C)c1S(=O)(=O)NCC(=O)NCc1cccc(C)c1	7.2% (inactive)	
COc1cccc(N2CC(C(=O)Nc3c(C)cccc3C)CC2=O)c1 (configuration not stated)	5.2% (inactive)	
CCCC(=O)Nc1cc2nn(-c3ccccc3)nc2cc1C	6.98% (inactive)	
Cc1ccc(Nc2cc(C)nc3c(C)ccc([N+](=O)[O-])c23)cc1		11.2 µM (active)
Cc1ccc(NC(=O)c2cn3c4c(ccc(Cl)c4c2=O)OC(C)C3)cc1C (configuration not stated)	-24.9% (inactive)	
OCc1cnc(SCc2ccc(F)cc2)n1Cc1ccc(F)cc1	24.9% (inactive)	
Cc1cccc(N=C2NC(=O)/C(=C/c3cn(C)c4ccccc34)S2)c1		79.4 µM (active)
Cc1ccccc1NC(=O)Cc1nc(COC(=O)c2ccc(C(F)(F)F)cc2)cs1	5.04% [at 12.7 µM] (inactive)	

SMILES	activity, negative = inhibition	Potency
COc1ccc(-c2cc(C(=O)N(C)CC(=O)Nc3ccccc3Cl)c3ccccc3n2)cc1OC	-0.839% [at 102 µM] (inactive)	
N#Cc1nc(-c2cccc3ccccc23)oc1N	2.47% [at 2.33 µM] (inactive)	
CC1CCCC(NC(=O)c2cc(S(=O)(=O)N3CCCCC3)ccc2Cl)C1C (configuration not stated)	12.6% [at 12.7 µM] (inactive)	
O=C1CC(c2nnc(Cc3ccc(Cl)cc3)o2)CN1c1ccccc1 (configuration not stated)	-40.5% (inactive)	
Cc1cccc(-n2ccnc2SCC(=O)Nc2cccc3ccccc23)c1C		12.6 µM (active)
COc1cccc(-c2nc(S(=O)(=O)c3ccc(C)cc3)c(NCc3ccccc3)o2)c1	-39.8% (inactive)	
CC(=O)Nc1ccc(NC(=O)C2CCCN(S(=O)(=O)c3ccc4c(c3)CCCC(=O)N4)C2)cc1 (configuration not stated)	-26.3% (inactive)	
Cc1ccc(C)c(C(=O)COC(=O)Cn2[nH]c(=O)c3ccccc3c2=O)c1	11.2% [at 12.7 µM] (inactive)	
COc1ccc(/C=C2/SC(=O)N(CCCCCC(=O)Nc3ccccc3C(=O)O)C2=S)cc1		35.5 µM (active)
CC(=O)Nc1ccc(NC(=O)CCN2C(=O)C3CC=CCC3C2=O)cc1 (configuration not stated)	-17% [at 12.7 µM] (inactive)	
CCCCN(C(=O)CCNC(=O)NC12CC3CC(CC(C3)C1)C2)c1c(N)n(CCCC)c(=O)[nH]c1=O	-3.13% [at 0.501 µM] (inactive)	
CCc1ccc(NC(=O)N2CCN(c3ccccc3)CC2)cc1	-6.08% [at 102 µM] (inactive)	
CCN1CCN(c2ccc(S(=O)(=O)N3CCCCC3)cc2NC(=O)c2cccc(NC(C)=O)c2)CC1		50.1 µM (active)
Cc1csc(NC(=O)c2ccc(-c3ccc(Cl)cc3Cl)o2)n1	2.91% (inactive)	
S=C(NCc1ccc2c(c1)OCO2)NCc1ccco1		31.6 µM (active)
Cc1nnc(SCC2=C(C(=O)O)N3C(=O)C(NC(=O)Cn4nc(C)c(Cl)c4C)C3SC2)s1 (configuration not stated)		31.6 µM (active)
CCOC(=O)c1cc2c(=O)n3ccccc3nc2n(CC2CCCO2)c1=NC(=O)c1ccc(C(C)(C)C)cc1 (configuration not stated)	7.45% (inactive)	
O=c1o[nH]c(-c2ccccc2)c1N=Nc1c(F)cccc1Cl		28.2 µM (active)
CN(C)CCCNC(=O)c1ccc2[nH]c3ccccc3c2c1	38.1% [at 0.501 µM] (inactive)	
COc1ccc(/C(O)=C2/C(=O)C(=O)N(c3nc(C)c(C)s3)C2c2ccco2)cc1 (configuration not stated)		44.7 µM (active)
CCOC(=O)c1cccc(NC(=O)c2cc(S(=O)(=O)N3CCCC(C)C3)cn2C)c1 (configuration not stated)	-1.91% (inactive)	
CCCCCn1c(SCCC(C)C)nc2c1c(=O)[nH]c(=O)n2C		10 µM (active)
CCc1cccc(NC(=O)CCCN2C(=O)C(c3ccccc3)Oc3cccnc32)c1 (configuration not stated)	26% [at 0.0925 µM] (inactive)	
Cc1ccc(CNC(=O)Cn2c(=O)ccc3cc(S(=O)(=O)N4CCCC4)ccc32)cc1	16.7% (inactive)	
O=[N+]([O-])c1cc(S(=O)(=O)N2CCCC2)ccc1NN=C1CCCC1	2.51% (inactive)	
CCN1CCC(N(Cc2ccc(F)cc2)C(=O)Nc2cc(C)ccc2C)CC1	-29.4% (inactive)	

SMILES	activity, negative = inhibition	Potency
Cc1ccc(CCNC(=O)C2CCN(c3nnc(-n4cccc4CNc4ccc(C)cc4)s3)CC2)cc1	-6.97% (inactive)	
Cc1ccc(CCNC(=O)Cn2c(-c3cccs3)cc3cc(F)ccc32)cc1	1.67% (inactive)	
Cc1ccc(-c2csc(N3CCN(c4cc5c(cc4Cl)nc(-c4ccncc4)n5CCOCCO)CC3)n2)cc1		50.1 µM (active)
CCC(C(=O)N1CCN(S(=O)(=O)c2sc(C(=O)O)c(C)c2C(=O)O)CC1)c1ccccc1 (configuration not stated)	-9.12% [at 2.33 µM] (inactive)	
COc1cccc(C2/C(=C(/O)c3ccncc3)C(=O)C(=O)N2CCCN(C)C)c1 (configuration not stated)	-30.1% [at 102 µM] (inactive)	
OCCn1c(-c2ccccc2)csc1=Nc1ccccc1		44.7 µM (active)
Cc1ccc(NC(=O)Cn2c(=O)n(-c3ccccc3)c(=O)c3c4c(sc32)CCCC4)cc1	-2.86% (inactive)	
Cc1cc(OCC(=O)Nc2ncn[nH]2)c(C)c(C)c1Br	78.8% (inactive)	
CCc1ccc(C(=O)NNC(=O)C2CCN(c3ncnc4sc(C)c(C)c34)CC2)cc1	-1.98% [at 102 µM] (inactive)	
COc1ccc(CNC(=O)COC(=O)c2c(C)nn(-c3ccccc3)c2C)cc1OC	4% [at 102 µM] (inactive)	
O=C(CN1CCC(O)(c2ccccc2)CC1)Nc1ccc2c(c1)OCCO2	-2.46% [at 102 µM] (inactive)	
O=C(Nc1nc(-c2ccco2)c(-c2ccco2)s1)c1ccco1	16.3% [at 2.33 µM] (inactive)	
CCOc1ccc(S(=O)(=O)Nc2ccc(C(=O)NCCCN3CCCC3=O)cc2)cc1	12.9% (inactive)	
CC(=O)N(c1ccc2oc(=O)sc2c1)S(=O)(=O)c1ccc(C)cc1		25.1 µM (active)
CCOC(=O)C1CCN(c2csc3ccc(C)cc3c2=O)CC1	6.56% (inactive)	
C#CCNc1ccc(C(=O)OCC)cc1	-3.3% [at 102 µM] (inactive)	
COc1cccc(NC(=O)C(=O)NCC(c2ccc3c(c2)OCO3)N2CCN(C)CC2)c1 (configuration not stated)		inactive
CCOc1ccc(OCC)c(Nc2nc3ccccc3n3nnnc23)c1	-4.9% (inactive)	
Cn1c(=O)c2c(nc(SCC(=O)Nc3ccc(F)cc3)n2Cc2ccccc2)n(C)c1=O	12.4% (inactive)	
CC1CCN(C(=S)c2ccc(-c3ccc(Cl)cc3Cl)o2)CC1		8.91 µM (active)
CCOc1ccccc1NC(=O)C1CCC(CNc2c(N3CCOCC3)c(=O)c2=O)CC1 (configuration not stated)	-5.96% [at 102 µM] (inactive)	
Nn1c(SCC(=O)NC2CCCC2)nnc1-c1ccccc1F		50.1 µM (active)
S=C(Nc1cccnc1)Nc1ccccn1	-8.13% [at 2.33 µM] (inactive)	
Cc1noc(/C=C/N(C)C)c1S(=O)(=O)N1CCCC(C(=O)Nc2cccc(F)c2)C1 (configuration not stated)	2.19% (inactive)	
CC1CCN(S(=O)(=O)c2ccc3c(c2)N(CC(=O)NCCc2ccccc2)C(=O)CO3)CC1	-25.8% (inactive)	
CC(=O)NC(Cc1c[nH]c2ccccc12)C(=O)NCCc1ccccc1 (configuration not stated)	23.4% [at 102 µM] (inactive)	

SMILES	activity, negative = inhibition	Potency
COc1ccc(N2CCN(Cc3nc4c(c(=O)[nH]c(=O)n4C)n3Cc3ccc(Cl)cc3)CC2)cc1	-33.5% (inactive)	
Cc1cc(C)cc(OCC(=O)OCC(=O)NC2CCCC2)c1	-28.2% [at 2.33 µM] (inactive)	
COc1ccccc1-n1c(-c2ccc(C)cc2)cn2c3c(=O)n(C)c(=O)n(C)c3nc12	-26.8% (inactive)	
COc1cccc(NC(=O)CSC2=Nc3ccccc3C3=NC(CC(=O)NC4CCCCC4)C(=O)N23)c1 (configuration not stated)	-0.713% (inactive)	
Cc1ccc(NC(=O)c2ccc(CN3CC(=O)N4CCCCC4C3=O)cc2)c(Cl)c1 (configuration not stated)	-21.2% (inactive)	
CSCC[C@H](NC(=O)N1CCn2c1nc1ccccc12)C(=O)NCc1ccc2c(c1)OCO2	-13.1% [at 102 µM] (inactive)	
N#Cc1cccc(CSc2ncnc(N)n2)c1	-30.5% [at 2.33 µM] (inactive)	
COc1cc(-c2cc3n(C)c(C)c(CCC(=O)Nc4ccc(F)cc4)c(=O)n3n2)cc(OC)c1OC	-1.47% (inactive)	
CCCN(CCC)C(=O)C(Cc1ccccc1)NS(=O)(=O)c1ccc2c(c1)c(=O)n(C)c(=O)n2C (configuration not stated)	-5.06% (inactive)	
COc1ccc(CCNC(=O)c2cc(=O)c3c(C)cc(C)cc3o2)cc1OC	-8.8% (inactive)	
CCC(=O)N1c2ccccc2CC1C(=O)N1CCN(c2ccccc2)CC1 (configuration not stated)	-1.15% (inactive)	
Cc1ccc(Nc2nc(CSc3nnc(-c4ccncc4)n3-c3ccccc3C)cs2)cc1		44.7 µM (active)
COc1ccc(/C=N/NC(=O)c2ccc(Cl)cc2)cc1COC(C)=O	-4.32% (inactive)	
O=C(CCNS(=O)(=O)c1cccs1)N1CCN(c2ccc(F)cc2)CC1	0.949% (inactive)	
Cc1ccc(-c2nc3cccc(C)n3c2Nc2ccc3c(c2)OCCO3)cc1		12.6 µM (active)
Cc1cc2c(cc1C)N(C(=O)CN1C(=O)c3ccccc3C1=O)C(C)(C)c1ssc(=S)c1-2		28.2 µM (active)
CCc1nc(N2CCN(c3nc(C)cc(C)n3)CC2)c2oc3ccccc3c2n1	2.59% [at 2.33 µM] (inactive)	
COc1cccc(-n2cc3c(c2-c2ccccc2)c(=O)n(C)c(=O)n3C)c1		25.1 µM (active)
C=CCC(NC(=O)Cc1ccccc1)C(=O)NCCC (configuration not stated)	5.83% [at 0.501 µM] (inactive)	
C=CCOc1ccc(/C=C2/C(=O)ON=C2C)cc1OCC		44.7 µM (active)
COC(=O)c1cc(C(=O)NC(C)C2CC3CCC2C3)cc([N+](=O)[O-])c1 (configuration not stated)	-43.7% [at 102 µM] (inactive)	
Fc1ccccc1OCCCCn1cncn1	-3.44% (inactive)	
O=C(c1cc(-c2ccc(Cl)cc2)on1)N1CCN(c2ccccc2)CC1	-4.11% (inactive)	
CCc1nc(C)ccc1OCC(=O)N(CC)CC		28.2 µM (active)
